Records with an inconclusive call do not appear. Active and inactive are the calls of the source. The calls were made as follows: active = hit-call score of the fitted dose curve at least 0.9, where 1 is the maximum; inconclusive = response in the unintended direction; inactive = score below 0.9.

This assay is described as follows: CCTE_Mundy_HCI_Cortical_NOG_NeuronCount: CCTE's Neurite Outgrowth Assay in rat cortical cells for Neuron Count, Mundy Lab (AID 2284236).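 Also: neurons counted by imaging betaIII-tubulin and Hoechst stained cortical cells; cells exposed to compound for about 48 hours before fixation.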 How it is done: CCTE_Mundy_HCI_Cortical_NOG is a multiplexed, cell-based-readout assay that uses rat primary cortical cells with measurements taken at 50.33 hours after chemical dosing in a microplate: 96-well plate.CCTE_Mundy_HCI_Cortical_NOG_NeuronCount is one of four components of the CCTE_Mundy_HCI_Cortical_NOG assay. It measures cell viability related to the number of neurons using High Content Imaging of fluorescently labelled markers.[…] Using a type of morphology reporter, loss -of-signal activity can be used to understand developmental effects.
Exposure starts 2 hours post-plating by adding 10 ul of the working solution to 90 ul of media in the wells for a 1/10 dilution. Forty-eight hours after chemical treatment cells are fixed by direct addition of 100 ul of warm (37C) Dulbecco's phosphate buffered saline (DPBS) fixative solution containing 8% paraformaldehyde, 8% sucrose, and 0.1% of 3 mg/ml Hoechst 33342 into each well. Primary antibodies are prepared by dilution in Immunocytochemical Staining Buffer (ISB), 10X Dulbecco's PBS, 0.1% Saponin, 5% Bovine Serum Albumin, 0.5% NaN3 (Sodium Azide) and betaIII-tubulin (rabbit anti-betaIII-tubulin, 1:800) followed by Alexa Fluor-488 secondary (1:500) to label neuronal cell bodies and neurites. A Cellomics ArrayScan VTi HCS Reader is used for automated image acquisition and analysis of neurite outgrowth.
`COC(=O)N(OC)c1ccccc1COc1ccn(-c2ccc(Cl)cc2)n1`: the AC50 (in general, the midpoint of the concentration-response curve, whichever way the signal moves) was 0.143 µM (active).

On to `COP(N)(=O)SC` (stereo unspecified), for which the call was inactive.

With `CCOC(=O)CC(SP(=S)(OC)OC)C(=O)OCC` (stereo unspecified), the AC50 is 23.9 µM (active).

Consider `CC(C)(C)c1ccc(CSc2cnn(C(C)(C)C)c(=O)c2Cl)cc1`, for which the AC50 was 0.0982 µM (active).

As to `CN(C)C(=S)SSC(=S)N(C)C`, the AC50 was 0.0469 µM (active).

With `N#Cc1nn(-c2c(Cl)cc(C(F)(F)F)cc2Cl)c(N)c1S(=O)C(F)(F)F` (stereo unspecified), the call was inactive. Turning to `Cc1ccc(-c2c(Cl)nc(C#N)n2S(=O)(=O)N(C)C)cc1`, the concentration at half-maximal activity (AC50) is 50 µM (active). Regarding `CCCCOC(=O)c1ccccc1C(=O)OCCCC`, the result was inactive. For the molecule `C=CC1(C)OC(=O)N(c2cc(Cl)cc(Cl)c2)C1=O` (stereo unspecified), the result was inactive. On to `COP(=S)(OC)Oc1nc(Cl)c(Cl)cc1Cl`, for which the half-maximal activity concentration (AC50) was 15 µM (active). For the molecule `CO/C=C(/C(=O)OC)c1ccccc1Oc1cc(Oc2ccccc2C#N)ncn1`, the half-maximal activity concentration (AC50) is 4.67 µM (active).

(Values after PubChem BioAssay (EPA / NIEHS).)
